# Laboratory results from the supplement of paper PMC12067093, “Discovery and optimisation of a covalent ligand for TRIM25 and its application to targeted protein ubiquitination” (Chemical Science, 2025).
# Of roughly 21,000 targets only a part is listed; those with the largest changes were picked by preference.
# Target: SLTM_Q9NWH9_107_KHEADELSGDASVEDDAFIKDCELENQEAHEQDGNDELK (UniProt Q9NWH9)
# Assay: probe-labelled cysteine peptide fold change vs DMSO (competition) (log2 fold change); higher = less target engagement (more negative = stronger competition)
# Settings: THP-1, incubation time: 4 h
# 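Note: competitive profiling in live THP-1 cells: cysteine peptides tagged with an iodoacetamide desthiobiotin (IA-DTB) probe, intensity after compound treatment relative to DMSO-treated cells.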
# Chain of UniProt Q9NWH9 (Q9NWH9 whole entry, looked up): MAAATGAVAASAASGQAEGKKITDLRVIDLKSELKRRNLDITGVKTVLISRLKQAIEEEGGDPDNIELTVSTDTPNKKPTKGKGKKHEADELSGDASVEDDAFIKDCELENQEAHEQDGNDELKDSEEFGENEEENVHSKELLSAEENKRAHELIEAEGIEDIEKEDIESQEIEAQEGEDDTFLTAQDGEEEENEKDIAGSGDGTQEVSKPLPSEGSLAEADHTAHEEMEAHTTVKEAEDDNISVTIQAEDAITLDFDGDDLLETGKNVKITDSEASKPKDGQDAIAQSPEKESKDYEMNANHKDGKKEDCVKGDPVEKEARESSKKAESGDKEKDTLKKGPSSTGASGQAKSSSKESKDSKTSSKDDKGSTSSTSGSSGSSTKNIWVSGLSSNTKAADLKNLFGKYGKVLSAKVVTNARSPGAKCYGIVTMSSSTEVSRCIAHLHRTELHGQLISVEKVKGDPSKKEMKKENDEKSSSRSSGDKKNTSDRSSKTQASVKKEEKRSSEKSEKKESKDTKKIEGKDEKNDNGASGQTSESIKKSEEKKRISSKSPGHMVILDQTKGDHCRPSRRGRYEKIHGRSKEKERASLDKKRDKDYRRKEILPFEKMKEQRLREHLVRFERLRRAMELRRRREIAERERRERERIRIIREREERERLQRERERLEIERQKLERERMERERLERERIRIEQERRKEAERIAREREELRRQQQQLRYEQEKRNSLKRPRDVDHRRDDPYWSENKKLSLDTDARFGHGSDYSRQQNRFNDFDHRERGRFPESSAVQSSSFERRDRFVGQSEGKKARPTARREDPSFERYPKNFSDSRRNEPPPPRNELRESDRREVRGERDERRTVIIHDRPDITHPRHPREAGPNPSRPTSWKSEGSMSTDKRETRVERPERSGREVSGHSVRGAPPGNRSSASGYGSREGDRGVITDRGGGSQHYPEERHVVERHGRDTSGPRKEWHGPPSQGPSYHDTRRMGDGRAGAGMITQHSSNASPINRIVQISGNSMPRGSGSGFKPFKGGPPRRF
structure (smiles),measurement,setting,value
Cc1cc(C(=O)N2CCCN(C(=O)CCl)CC2)ccc1-c1ccccc1 [compound 10],probe-labelled cysteine peptide fold change,10 µM,0.0217
same,probe-labelled cysteine peptide fold change,50 µM,-1.37
